# uPA generation: cell surface uPA generation inhibition. cell surface uPA generation assay, qHTS. 330,000 compounds, 0.31% hits. AID 540303. Potency, µM (titrated, usually from 38.3 µM), inactives show top-dose activity change, negative = inhibition, hits mostly inhibitors; active = well fitted inhibition curve with a large enough effect; inconclusive = small, poorly fitted or top-dose-only effect; inactive = no such curve, though single readings can be large or run the other way; tested in mouse RAW 264.7 cells; note: potency is the fitted concentration of half-maximal effect; % is set by controls: 0 for no effect and ±100 for the full control effect; nearly all actives have a fitted effect of over 55% in size
# PLK1 PBD block: PLK1 (human) polo-box domain binding inhibition | AID 720504 | Plk1 PBD binding of FITC phosphopeptide, fluorescence polarization | Potency, µM, for the others: max response, negative = inhibition, hits mostly inhibitors | P53350 | 360,000 compounds, 2.8% hits; note: potency is the fitted concentration of half-maximal effect; series mostly up to about 57 µM; % is set by controls: 0 for no effect and ±100 for the full control effect; nearly all actives have a fitted effect of over 65% in size
# Target sequence (P53350 whole entry, looked up, the tested form may be a part): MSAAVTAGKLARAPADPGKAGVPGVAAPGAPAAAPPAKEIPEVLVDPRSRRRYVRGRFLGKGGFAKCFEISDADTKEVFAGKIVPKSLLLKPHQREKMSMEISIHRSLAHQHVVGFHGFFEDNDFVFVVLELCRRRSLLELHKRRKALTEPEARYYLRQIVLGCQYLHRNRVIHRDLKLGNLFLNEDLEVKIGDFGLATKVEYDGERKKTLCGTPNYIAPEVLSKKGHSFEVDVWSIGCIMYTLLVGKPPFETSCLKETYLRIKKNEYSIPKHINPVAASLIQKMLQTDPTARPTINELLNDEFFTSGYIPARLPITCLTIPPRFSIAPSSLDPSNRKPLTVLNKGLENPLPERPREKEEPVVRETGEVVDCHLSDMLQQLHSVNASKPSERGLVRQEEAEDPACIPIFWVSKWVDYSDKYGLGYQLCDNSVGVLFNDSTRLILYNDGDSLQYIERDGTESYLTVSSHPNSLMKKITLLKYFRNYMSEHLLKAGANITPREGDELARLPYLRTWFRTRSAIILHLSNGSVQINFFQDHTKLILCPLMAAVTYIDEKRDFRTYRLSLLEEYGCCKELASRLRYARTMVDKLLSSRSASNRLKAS
# VDR inh: inhibitors of human vitamin D receptor | P11473 | VDR-SRC2-3 peptide fluorescence polarization, 2 h | Potency, µM, for the others: max response, negative = inhibition, usual class: inhibitors | 400,000 compounds, 0.93% hits; note: potency is the fitted concentration of half-maximal effect; % is set by controls: 0 for no effect and ±100 for the full control effect
#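 After 23 nl compound addition and a short centrifugation, plates sat for 2 hours at ambient temperature; polarization of fluorescence then indicated loss of VDR binding to peptide SRC2-3.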
# PTAP TSG101 blk: blocks PTAP/TSG101 interaction to inhibit HIV-1 budding. 340,000 tested, under 10 active. Q99816. Fluorescence polarization, FITC-PTAP peptide / Tsg101 binding. Potency, µM (series often up to 115 µM), for inactives: at the highest dose activity change, negative = inhibition, usual class: inhibitors; active = well fitted inhibition curve with a large enough effect in the main read-out, with a control signal flat, not every such curve was filed as active; inconclusive = small, poorly fitted or top-dose-only effect, or effect the other way, or a change in a side signal; inactive = no such curve, though single readings can be large or run the other way; note: potency is the fitted concentration of half-maximal effect; % of control where 0% means no effect
#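 Steps: Tsg101 binding domain dispensed (10 uM final), compounds pinned in DMSO, FITC-labeled PTAP-motif peptide added (50 nM final); after 20 min binding at room temperature, polarization measured.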
# TSHR antag: blocks TSH signaling through the human TSH receptor; TSHR-expressing cells, TSH-stimulated cAMP HTRF, 2 h; hits give low values; activity change, negative = inhibition, % at 11.5 µM; 330,000 compounds, 0.2% hits;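 active = activity change below a set negative limit, meaning inhibition stronger than a set level, cut at about -70% in these data; inconclusive = activity change between two set negative limits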; note: % is set by controls: 0 for no effect and ±100 for the full control effect
#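 TSHR-expressing cells, 200/well, pre-treated with compound, then stimulated with EC80 TSH (4nM final) for 2 hours at 37 deg C. cAMP measured by competitive HTRF: anti-cAMP cryptate antibody in lysis buffer plus cAMP-d2, read after 30 minutes at room temperature.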
# Numbers without * were called inactive; ? = inconclusive; / = not tested or not shown. An excerpt weighted towards active compounds, which were near 3.1% of everything screened. Unless noted, calls come from the whole dose curve; as a rule, active = well fitted curve in the direction sought with a large enough effect; inconclusive = small, poorly fitted or top-dose-only effect, or another doubt; inactive = no such curve, though single readings can be large; an effect the other way counts as inactive or inconclusive.
SMILES,uPA generation,PLK1 PBD block,VDR inh,PTAP TSG101 blk,TSHR antag
Cc1ccc(C)c(N2CCN(c3nccn4nc(-c5ccc(Br)cc5)cc34)CC2)c1,/,/,-6.6%,/,/
NC(=O)C1CCN(c2nc(-c3ccc(C(F)(F)F)cc3)cs2)CC1,/,/,/,/,-21.1
O=C(CCN1C(=O)/C(=C/c2ccccc2Cl)SC1=S)Nc1ccccc1C(=O)O,-16.5%,23.8µM*,79.4µM*,-9.7%,-8.4
S=C(Nc1ccccc1)Nn1cnnc1,3.0%,18.9µM*,-17.1%,-2.9%,-4.6
CC(C)(C)c1ccc(S(=O)(=O)/C=C/C#N)cc1,/,/,6.31µM*,/,-19.5
CC1Cc2cc(-c3csc(NC(=O)Cc4cccs4)n3)ccc2N1S(C)(=O)=O (centres undefined),-2.1%,0.0%,-0.2%,1.9%,-72.3*
CCOc1ccccc1NS(=O)(=O)c1ccc2c(c1)oc(=O)n2C,/,/,-9.5%,/,/
CCCCSCCCNC(=O)c1cc(-c2cccnc2)nc2ccc(S(=O)(=O)N3CCC(C)CC3)cc12,/,/,23.6%,/,/
Cc1nnc(NC(=O)CSc2nnc(CNC(=O)C34CC5CC(CC(C5)C3)C4)n2C2CCCCC2)s1,-1.8%,-9.7%,-8.3%,-7.6%,1.7
COc1ccccc1N1CCN(C(=O)c2cnn(-c3cccc(Cl)c3)c2C2CCN(C(=O)OC(C)(C)C)CC2)CC1,/,/,-2.0%,/,/
Cc1cccc(Cn2c(=O)n(CCCCC(=O)NCc3ccc4c(c3)OCO4)c(=O)c3ccccc32)c1,/,/,-2.7%,/,/
COc1ncccc1-c1nnn(-c2ccc(C)cc2)n1,?,-13.3%,-0.1%,-2.8%,-1.6
COc1ccc(/C=C(/NC(=O)c2ccccc2)C(=O)NC2CCS(=O)(=O)C2)cc1 (centres undefined),4.8%,15µM*,?,-2.7%,2.1
O=C(NN(C(=O)C1CC1)c1nc2ccccc2s1)C1CC1,-6.0%,26.7µM*,-16.6%,-7.1%,14.9
CCN(CC)C(=O)CSc1nnc2nnc3cc(OC)ccc3n12,-1.4%,23.8µM*,3.1%,?,-3.1
O=C(O)C1Nc2c(C(F)(F)F)ccc(Cl)c2C2C=CCC12 (centres undefined),4.7%,26.7µM*,?,-12.7%,-2.4
O=C1NC(=O)/C(=C\c2ccccc2Oc2ccc(F)c(F)c2)S1,2.9%,26.7µM*,-8.9%,-3.6%,-44.5
COc1ccc(/C=C/C(=O)N2CCN(C)CC2)cc1OC,16.6%,-4.9%,-29.8%,-4.5%,-122.0*
N#C/C(C(=O)Nc1ccc(Cl)cc1)=C(/S)Nc1ccccc1,7.1%,3.36µM*,?,-0.4%,-3.2
COC(=O)c1c(NC(C)=O)sc(Cc2ccccc2)c1C,-8.6%,-10.1%,-9.5%,-4.8%,-7.4
COc1ccc(-c2nn(-c3ccccc3)cc2/C=C2/SC(=S)N(CCC(=O)O)C2=O)cc1,0.9%,21.2µM*,?,14.2%,-8.5
CCOc1ccc(NC(=O)CSc2nc3ccsc3c(=O)n2C(C)CC)cc1 (centres undefined),/,/,-3.3%,/,/
O=c1c2ccccc2oc2cc(C#CC3(O)CCCCC3)ccc12,4.47µM*,0.3%,6.3%,-1.6%,/
C[C@@]12C=Cc3occc3C1CC[C@@]13C[C@@H](CCC12)[C@@](O)(CO)C3 (some centres undefined),/,/,39.8µM*,/,/
COc1cc(/C=C2/C(=O)N(c3cccc(Br)c3)N=C2C)cc(OC)c1O,5.5%,?,?,-5.8%,-4.7
SMILES,uPA generation,PLK1 PBD block,VDR inh,PTAP TSG101 blk,TSHR antag
Cc1ccc(-n2c3nc(=O)[nH]c(=O)c-3cc3cc([N+](=O)[O-])ccc32)cc1C,-3.4%,8.44µM*,?,-4.1%,-22.1
Cc1ccc(NC(=O)c2ccc3snnc3c2)cc1,-3.9%,-18.7%,-6.9%,-4.5%,13.2
COC(=O)c1ccc(NC(=O)CC2C(=O)N(c3cccc(OC)c3)C(=O)N2C(C)C)cc1 (centres undefined),/,/,9.7%,/,/
COc1ccccc1/C=C1/C(=O)N(c2ccc([N+](=O)[O-])cc2)N=C1C,6.6%,1.89µM*,?,-5.0%,3.5
CCCSc1ncc(Cl)c(C(=O)Nc2scc(-c3ccc(C)cc3)c2C(=O)OCC)n1,/,/,4.5%,/,/
CCCCc1c(-c2ccccc2F)ncn1CCc1ccccc1OC,/,1.1%,/,/,/
CCN1/C(=C2/SC(=S)N(C)C2=O)C=Cc2cc(C)ccc21,-3.4%,-19.9%,31.2%,-10.4%,/
CCCCN1CC(=O)N2[C@@H]3c4cc(OC)ccc4OC[C@@H]3[C@H](C(=O)OCC)[C@]2(C)C1=O,2.8%,23.8µM*,?,-2.2%,/
c1coc(CSSCc2ccco2)c1,-1.8%,11.9µM*,22.4µM*,1.2%,1.3
C#CC1CN(Cc2ccccc2)CC(C#C)N1C (centres undefined),1.1%,29.9µM*,-22.0%,-2.4%,-4.3
O=C(Nc1ccccc1)NC1(C(=O)NCCCN2CCOCC2)CCCCC1,-5.0%,0.0%,9.2%,-2.5%,-8.0
CCCCCN1C2=NCCN2c2ccccc21,-4.4%,23.8µM*,-6.1%,-1.1%,7.3
CC(C)(C)[C@H](NC(=O)c1ccc(N)c(Cl)c1)C(=O)N1CCC[C@H]1C(=O)N[C@H](C#N)Cc1nn[nH]n1,/,/,/,/,-10.1
C=CCNc1nc(-c2ccc3c(c2)OCCO3)cs1,?,-18.1%,-4.8%,-4.1%,/
O=C(CCN1CCC(c2ccccc2)C1)c1cccs1 (centres undefined),-10.3%,21.2µM*,?,-7.7%,11.5
CCCCCn1cc2c(c1-c1ccc(Cl)cc1)c(=O)n(C)c(=O)n2C,/,/,-3.4%,/,/
CC(=O)Nc1ccc(S(=O)(=O)N2CCN(C(=O)Cc3ccccc3)CC2)cc1,3.0%,26.7µM*,?,-0.5%,15.9
CC(=O)NC(C)(c1ccccc1)c1nc(-c2cccc3cccnc23)cs1 (centres undefined),/,-2.5%,/,/,/
Cc1ccc(S(=O)(=O)Nc2nc(-c3ccccc3)cs2)cc1,5.1%,?,-1.4%,-0.2%,-0.3
Cc1c(CCC(=O)O)c(=O)oc2c(C)c3occ(-c4ccc(Br)cc4)c3cc12,-4.3%,26.7µM*,-1.3%,-8.2%,-32.2
COc1cc(Cl)c(C)cc1NC(=O)c1ccc2c(SCC(=O)O)c3c(nc2c1)CCCC3,1.9%,42.3µM*,?,-0.4%,-21.9
CCOC(=O)C1=NOC(COc2ccccc2C=O)C1 (centres undefined),-3.0%,26.7µM*,?,-0.4%,-6.9
CC(C)C1Cc2c(sc(NC(=S)NC(=O)c3ccccc3)c2C#N)CO1 (centres undefined),9.0%,23.8µM*,-23.5%,-0.1%,-0.2
c1ccc2c(c1)CCCN2Cc1nnnn1CC1CCCO1 (centres undefined),-5.4%,-27.2%,1.4%,?,3.2
Cc1ccc2scc(N3CCCCC3)c(=O)c2c1,/,/,2.4%,/,/
O=C(COc1ccc2ccccc2c1)N/N=C/c1ccccn1,-0.1%,18.9µM*,-18.4%,-1.0%,9.1
O=C(NC(=S)Nc1cccc2cc(O)ccc12)c1ccco1,4.2%,-14.7%,11.1%,-3.3%,62.7
O=C1C(=Cc2cn(-c3ccccc3)nc2-c2ccc(OCc3ccccc3F)cc2)SC(=S)N1CCS(=O)(=O)O,/,9.47µM*,/,/,/
